The source of these data is PubChem BioAssay AID624417 (National Center for Advancing Translational Sciences (NCATS), 2012).

Structures are written as SMILES. The whole screen tested about 410,000 compounds, of which about 6,400 (1.6%) were called active. Entries that show only a call come without a potency. Another 20% or so got no clear call; they are omitted. Only a selection was taken, and actives are over-represented in it overall. A number with no mark means an inactive call. Calls follow the shape of the dose curve; as a rule, active = well fitted inhibition curve with a large enough effect; inconclusive = small, poorly fitted or top-dose-only effect; inactive = no such curve, though single readings can be large or run the other way. Peptide text beside a SMILES is read from it. * marks the point of attachment. Bz = O=C(c1ccccc1)*
Potency is read from the fitted curve at half-maximal effect.

For the assay, the target named is Glucagon-like peptide 1 receptor (Homo sapiens) (UniProt P43220). Put plainly: qHTS of GLP-1 Receptor Inverse Agonists (Inhibition Mode). Also: nearly all actives have a fitted effect of over 55% in size. The following applies: HEK293 GLP-1R CRE-luciferase, luminescence, 24 h, GLP-1R form is constitutively active; series mostly up to 38.3 µM. In outline: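 Seeding at 200 cells/uL, 12 h culture, 24 hr compound treatment, then luciferase reagent and a luminescence read; cells are HEK293 stably expressing a constitutively active GLP-1R plus cAMP-responsive luciferase.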
Sequence of Glucagon-like peptide 1 receptor (Homo sapiens) (P43220 whole entry, looked up): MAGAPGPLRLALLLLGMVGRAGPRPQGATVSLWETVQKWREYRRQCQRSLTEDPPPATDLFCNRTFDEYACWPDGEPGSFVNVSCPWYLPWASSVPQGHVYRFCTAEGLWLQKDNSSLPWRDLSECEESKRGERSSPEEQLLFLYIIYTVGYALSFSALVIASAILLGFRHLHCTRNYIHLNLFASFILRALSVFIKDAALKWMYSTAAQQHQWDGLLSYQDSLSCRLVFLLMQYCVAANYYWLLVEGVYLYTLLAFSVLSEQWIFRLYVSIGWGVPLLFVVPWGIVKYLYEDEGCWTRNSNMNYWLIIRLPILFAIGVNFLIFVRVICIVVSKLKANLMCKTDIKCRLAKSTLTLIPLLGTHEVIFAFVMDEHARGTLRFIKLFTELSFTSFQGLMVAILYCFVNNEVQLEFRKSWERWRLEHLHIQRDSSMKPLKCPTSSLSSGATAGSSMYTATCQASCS
As to `Cc1ccccc1CN1C(=O)c2ccccc2Sc2ccc(C(=O)NCCCN3CCOCC3)cc21`, the Potency result is “inactive”.

Turning to `C[C@@H]1CN([C@@H](C)CO)C(=O)c2c(c3ccccc3n2C)-c2ccccc2CO[C@H]1CN(C)C(=O)C1CC1`, the Potency result was “inactive”. On the same count and under the same terms, in the case of `O=C(CSc1ccc(Cl)cc1)NC1CC1` it was “inactive”; in that of `O=C(NC(Cc1ccccc1)C(=O)N1CCCC1C(=O)O)c1ccccc1` (stereo not drawn) (Bz-Phe-Pro-OH; configuration not given here), “inactive”. The same measure, in the same setting: in the case of `Cc1ccc(C)c(OCC(=O)NNC(=O)C2CCC2)c1` it was “inactive”; in that of `Cc1ccc(-c2cn3cc([N+](=O)[O-])ccc3n2)cc1`, 4.47 µM (active); in that of `COc1cccc(NC(=O)C2CCCN2C(=O)OCc2ccccc2)c1` (stereo not given), “inactive”. On to `O=C1NC[C@H](Cc2ccc(O)cc2)N(C[C@H]2CCCN2C[C@H](Cc2ccccc2)N2C[C@H](Cc3ccccc3)N(CCc3ccccc3)C(=O)C2=O)C1=O`, for which the Potency entry is “inactive”. With `FC(F)Oc1ccccc1C1CC(c2ccc(Br)s2)Nc2ncnn21` (stereo not given), the Potency is 7.94 µM (active). For `CCCCN1C(=O)C(CC(=O)NCc2cccs2)CC(C(=O)N2CCOCC2)=C1C` (stereo not given), the Potency entry is “inactive”. For the molecule `O=C(COc1ccc(Cl)cc1)N(Cc1ccco1)Cc1ccco1`, the Potency was 10 µM (active). For `O=C(OCC(=O)N1CCCCCC1)c1cccc(Cl)c1Cl`, the Potency entry is “inactive”.

As to `Cc1cc(Nc2ccc(C)c(C)c2)n2ncnc2n1`, the Potency entry was “inactive”.

Take `CCc1nc2ccc(C(=O)NC3CCN(Cc4ccccc4)CC3)cn2c1N(C)CCN1CCOCC1`: the Potency result was “inactive”. Same read-out and setting: in the case of `CCc1cc(=O)oc2c(C)c(OCC(=O)NCCN3CCOCC3)ccc12` it was “inactive”; in that of `CCOC(=O)C1(C)CCCN(C(=O)c2ccc(F)c(Cl)c2)C1` (stereo not given), “inactive”; in that of `CCC(=O)N1CCCC1(C)C(=O)Nc1ccc2c(c1)CCN2C(C)=O` (stereo not given), “inactive”. On the same count and under the same terms, the value for `COc1cccc2sc(N(CCCN(C)C)C(=O)C(c3ccccc3)c3ccccc3)nc12` was 5.62 µM (active); that for `COc1cccc(-c2cnc3c(NC(C)=O)cc(-c4cccc(NC(C)=O)c4)cn23)c1` was “inactive”.

Take `CNc1cc(-c2c(OC)cccc2OC)ncn1`: the Potency entry is “inactive”. Consider `O=C(O)c1ccc(N=NN2CCOCC2)cc1`, for which the Potency entry is “inactive”.

For the molecule `CCCNC(=O)C1(C)CCN(C(=O)c2cc(F)ccc2C)C1` (stereo not given), the Potency result was “inactive”.

For `CC(=O)c1nn(-c2ccc(OC(F)(F)F)cc2)nc1Nc1ccccc1`, the Potency entry was “inactive”. Same read-out and setting: the value for `CC1(C(=O)NS(=O)(=O)Cc2cccc(Cl)c2)CCN1C(=O)Cc1ccccc1` (stereo not given) was “inactive”; that for `CSc1nsc(SC)c1NC(=O)OC1CCCCC1` was 7.08 µM (active); that for `COc1cccc(NC(=O)N2CCCC2C(=O)NC2CCCCC2)c1` (stereo not given) was “inactive”. Same read-out and setting: the value for `CSCc1nnc(NC(=O)c2ccc(S(=O)(=O)N3CCCCC3C)cc2)o1` (stereo not given) was “inactive”; that for `CC(=O)c1nn(-c2ccccc2)c(=Nc2ccccc2)cc1C` was “inactive”.

With `CC(=O)N1CCC(C(=O)OCc2ccc(Cl)cc2)(c2ccccc2)CC1`, the Potency is 10 µM (active). On the same count and under the same terms, the value for `COC(=O)c1ccc2nc(-c3cccc(Br)c3)c(Cc3ccccc3C(F)(F)F)n2c1` was “inactive”; that for `COc1ccc(-c2c(C#N)cnc(C)c2C)c(O)c1OC` was “inactive”. Regarding `Cc1cccc(NC(=S)NCCc2ccc(Cl)cc2)c1C`, the Potency is 5.62 µM (active). On the same count and under the same terms, the value for `CCc1cccc(NC(=O)CCNS(=O)(=O)c2cccc3nonc23)c1` was “inactive”. The same measure, in the same setting: in the case of `COc1ccc(C(=O)OCC(=O)Nc2cc(C)on2)cc1F` it was “inactive”. With `CCc1cc(-c2nnn(CCC3COCCO3)c2CC)ccc1-c1cn(Cc2ccc3ccccc3c2)nn1` (stereo not given), the Potency entry is “inactive”. As for `CCC1(CC)Cc2ccccc2-c2nc(CCl)[nH]c(=O)c21`, the Potency result is “inactive”. Same read-out and setting: in the case of `C[C@H](NC(=O)CC[C@H]1O[C@@H](n2ccc(=O)[nH]c2=O)[C@H](O)[C@@H]1O)c1cccc2ccccc12` it was “inactive”; in that of `COc1ccccc1N1CCN(CCCCOc2ccc(F)cc2)CC1`, 12.6 µM (active). Regarding `C[C@H]1CN([C@@H](C)CO)C(=O)CCCn2nncc2CO[C@@H]1CN(C)Cc1ccc(Oc2ccccc2)cc1`, the Potency entry is “inactive”.

For the molecule `CC1(C(=O)NCc2ccc3c(c2)OCO3)CCN1C(=O)Cc1cccs1` (stereo not given), the Potency result was “inactive”. With `COc1ccc(CCNC(=O)CN(c2ccccc2)S(=O)(=O)c2ccccc2)cc1`, the Potency entry is “inactive”.

Regarding `CCc1ccccc1NC(=O)CCOc1ccccc1`, the Potency result was “inactive”. In the case of `CC1(Oc2cccc(F)c2)CCN(Cc2ccccc2OC(F)F)C1` (stereo not given), the Potency result was “inactive”. Regarding `O=C(CCNC(=O)c1ccccc1Cl)NCc1ccco1`, the Potency result is “inactive”. Consider `Oc1ccccc1N1CCN(C(=S)NCc2ccccc2)CC1`, for which the Potency is 11.2 µM (active). Same read-out and setting: in the case of `CCOc1ccc(CN2CCCN(C)CC2)cc1` it was “inactive”. On the same count and under the same terms, the value for `O=C(Nc1ccc(F)cc1)C(CCc1ccccc1)N1CCN(CC(=O)N2CCCC2)CC1` (stereo not given) was “inactive”. Still for that read-out and setting: in the case of `CC1=C(C(=O)N2CCOCC2)CC(CC(=O)NCCN2CCOCC2)C(=O)N1CCC1=CCCCC1` (stereo not given) it was “inactive”; in that of `COc1cccc(NC(=O)CN(C)C(=O)/C=C/c2cc(OC)ccc2OC)c1`, “inactive”. For `C[C@H](CO)N1C[C@H](C)[C@@H](CN(C)C(=O)c2cnccn2)Oc2ncc(Br)cc2C1=O`, the Potency entry was “inactive”. Same read-out and setting: in the case of `COC(=O)c1ccc(NCC(=O)c2ccccc2)cc1` it was “inactive”; in that of `O=C(OCc1cc(=O)n2ccsc2n1)C1(c2ccc(Cl)cc2)CC1`, “inactive”; in that of `CC1CC(C)(C)n2c(O)c(N=NC(N)=S)c3cccc1c32` (stereo not given), 5.01 µM (active). In the case of `C#CC(C)(CC)NC(=O)Cn1nnc(-c2ccc(OCc3c(F)cccc3Cl)cc2)n1` (stereo not given), the Potency is 3.16 µM (active). Same read-out and setting: in the case of `COc1ccc(S(=O)(=O)N2CCN(CC(=O)N3CCNC3=O)CC2)cc1OC` it was “inactive”; in that of `Cc1c(NC(=O)CSc2nnc(-c3cccnc3)n2N)c(=O)n(-c2ccccc2)n1C`, “inactive”; in that of `Cc1cccc(C(=O)N2CCN(S(=O)(=O)N3CCCCC3)CC2)c1`, “inactive”. The same measure, in the same setting: the value for `COc1ccccc1N1CCN(Cc2ccc(OC)c3ccccc23)CC1` was “inactive”; that for `CCCCCn1nnnc1C1c2ccccc2C(=O)N1Cc1ccco1` (stereo not given) was “inactive”. In the case of `NS(=O)(=O)c1cccc(NC(=O)CSc2nc3ccccc3n2-c2ccccc2)c1`, the activity change, negative = inhibition was 33.1% [at 7.66 µM]. Consider `O=C(NCC(O)c1nc2ccccc2[nH]1)c1ccc(Br)cc1` (stereo not given), for which the Potency result is “inactive”. Turning to `CSc1ncnc2c1ncn2CCCNCC1CCCCC1`, the Potency entry was “inactive”. In the case of `CCOc1ccc(-c2noc(CCC(=O)NC3CCCC3)n2)cc1OC`, the Potency entry is “inactive”. On the same count and under the same terms, the value for `Cc1cccc(C)c1N1CCN(S(=O)(=O)N2CCCCC2)CC1` was 10 µM (active); that for `Cc1nccn1-c1ccc(NC(=O)[C@H]2O[C@@H](n3ccc(=O)[nH]c3=O)[C@H](O)[C@@H]2O)cc1` was “inactive”; that for `Cc1ccc(CCNC(=O)CN2C(=O)CSc3ccc(S(=O)(=O)N4CCOCC4)cc32)cc1` was “inactive”. `CCCCNC(=O)OC1CC2CC1[C@H]1CCCCN1C2=O` (stereo not given in full): the Potency entry is “inactive”.

On to `Cc1cc(C(C)(C)C)oc1C(=O)N(CC(=O)NC1CCCC1)Cc1ccc(Cl)cc1`, for which the Potency was 7.08 µM (active). Still for that read-out and setting: the value for `O=C(NCc1nnnn1-c1ccc(Cl)cc1)c1ccc2c(c1)OCO2` was “inactive”.

Take `CN(C)CCNC(=O)c1ccc(Cl)c2cc3ccccc3nc12`: the Potency was 7.08 µM (active).

Turning to `Cc1ccc(S(=O)(=O)N[C@H]2CCC[C@@H]2O)cc1`, the Potency entry was “inactive”. On the same count and under the same terms, in the case of `Cc1c(C)n(Cc2ccc(Cl)cc2)c2ccc(C(=O)NCCCN3CCOCC3)cc12` it was 1.12 µM (active); in that of `CNC[C@H]1OCc2cnnn2CCCC(=O)N([C@H](C)CO)C[C@@H]1C`, “inactive”; in that of `O=C(Nc1cccc(Cc2ccccc2)c1)Nc1ccc2nc([C@@H]3O[C@H](CO)[C@@H](O)[C@H](O)[C@H]3O)[nH]c2c1`, “inactive”. `COc1ccc([C@H]2N[C@]3(CCCN(CC4CCCCC4)C3=O)[C@H]3C(=O)N(C)C(=O)[C@@H]23)cc1`: the Potency entry was “inactive”.

`C[C@]12c3[nH]c4ccc(Cl)cc4c3CCN1C(=O)[C@@H](CC(=O)NCCCn1ccnc1)C[C@@H]2C(=O)N1CCOCC1`: the Potency entry is “inactive”. The same measure, in the same setting: the value for `Cc1ccc(OCC(O)CN2CCN(CC(O)COc3ccc(C)cc3Cl)CC2)c(Cl)c1` (stereo not given) was “inactive”; that for `O=C(OCCN1CCOCC1)C1(c2ccccc2)CCCCC1` was “inactive”.

Take `CC(=O)c1ccc(S(=O)(=O)Nc2ccc(C(=O)NCC(c3ccccc3)N(C)C)cc2)cc1` (stereo not given): the Potency entry was “inactive”. As for `CC1(C(=O)Nc2ccc3c(c2)OCCO3)CN(S(C)(=O)=O)CC(=O)N1Cc1cccc(F)c1` (stereo not given), the Potency entry is “inactive”. On to `CCCNC(=O)C1(C)CCCN(Cc2cccc(C(F)(F)F)c2)C1` (stereo not given), for which the Potency entry is “inactive”. On to `OCC1OC(n2cnc3c(N4CCCC4)ncnc32)C(O)C1O` (stereo not given), for which the Potency entry is “inactive”. Same read-out and setting: in the case of `OCCN1CCN(c2ncnc3c2ncn3[C@H]2CN(Cc3ccco3)C[C@@H](CO)O2)CC1` it was “inactive”; in that of `FC(F)(F)c1cccc(Cc2noc(CN3CCC(N4CCCCC4)CC3)n2)c1`, 5.62 µM (active).

Take `COc1ccc(Nc2nnc(C)c3ccccc23)cc1`: the Potency result was “inactive”. Still for that read-out and setting: the value for `COc1ccc(-c2[nH][nH]c(=O)c2NC(=O)c2ccc([N+](=O)[O-])cc2)cc1` was “inactive”; that for `Cc1cc(F)ccc1N1CCC(N2CCN(C)C(CCO)C2)CC1` (stereo not given) was 4.47 µM (active). Still for that read-out and setting: the value for `CC1CCc2noc(NC(=O)c3ccc([N+](=O)[O-])cc3)c2C1` (stereo not given) was “inactive”. Consider `COc1ccc(C(CNC(=O)COc2ccc([N+](=O)[O-])cc2)N2CCCCC2)cc1` (stereo not given), for which the Potency result is “inactive”.

On to `Cc1ccc(C(=O)N/C(=C/c2ccc(-c3cccc([N+](=O)[O-])c3)o2)C(=O)NCCCN(C)C)cc1`, for which the Potency is 10 µM (active).

As for `CC1(C(=O)Nc2ccc3c(c2)OCCO3)CCN1C(=O)Cc1cc(F)ccc1F` (stereo not given), the Potency entry was “inactive”. Consider `CCN(CC)CCCNC(=O)c1c(O)c2cc(F)cc3c2n(c1=O)C(C)CC3` (stereo not given), for which the Potency was 7.94 µM (active). Regarding `CS(=O)(=O)N(CC(=O)N1CCc2ccccc2C1)c1ccc(Br)cc1`, the Potency entry was “inactive”. On the same count and under the same terms, the value for `OC[C@@H]1CN(Cc2ccc(-c3ccccc3)cc2)C[C@H](n2cnc3c(NC4CCCC4)ncnc32)O1` was 8.91 µM (active); that for `CCN(CC)S(=O)(=O)c1ccc(-c2cn3ccc(C)cc3n2)cc1` was “inactive”.
